This is a sample that favours compounds with a hit; in the whole collection about 11% have one here.
HP1b binding inh = HTS for Inhibitors of HP1-beta Chromodomain Interactions with Methylated Histone Tails. AlphaScreen HP1-beta / biotin-H3K9me3 peptide binding. Potency, µM (highest dose often 114 µM), for inactives: top-dose activity change, negative = inhibition, hits mostly inhibitors. hit rate 0.56% among 390,000. AID 540317, 2011; also: nearly all actives have a fitted effect of over 70% in size
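Compound inhibition of the preformed complex between 50 nM HP1-beta and 50 nM biotinylated H3K9me3 peptide was read by AlphaScreen. Buffer was PBS pH 7.4 with 0.01% Tween-20. Incubations ran 30 min at room temperature, with 10 ug/mL donor/acceptor beads.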
BAZ2B inh = qHTS Assay for Inhibitors of BAZ2B; Bromodomain adjacent to zinc finger domain protein 2B (Homo sapiens), Q9UIF8; AlphaScreen BAZ2B-H3K14Ac peptide displacement; Potency, µM (series often up to 114 µM), for the others: at the top dose activity change, negative = inhibition, hits mostly inhibitors; hit rate 4.4% among 360,000; also: % is scaled to controls: 0 for no effect and ±100 for the full control effect; nearly all actives have a fitted effect of over 60% in size
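Complex of BAZ2B and biotin-H3K14Ac (50 nM apiece) forms over 30 min at RT, then faces library compounds up to 110 uM for another 30 min; AlphaScreen beads added, 20 min dark incubation, luminescence read.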
G9a block = qHTS Assay for Inhibitors of Histone Lysine Methyltransferase G9a; Histone-lysine N-methyltransferase EHMT2 (Homo sapiens), Q96KQ7; G9a H3K9 monomethylation, AlphaScreen, 2 h; Potency, µM (top dose mostly 102 µM), for the others: top-dose activity, negative = inhibition, actives largely listed as inhibitors; hit rate 8.8% among 350,000; AID 504332, 2011; also: % is scaled to controls: 0 for no effect and ±100 for the full control effect; nearly all actives have a fitted effect of over 75% in size
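Readings reflect AlphaScreen signal from monomethyl-H3K9 antibody detection. HMT at 20 nM; substrate b-H3K9 500 nM; cofactor SAM 20 uM; 2 h RT reaction; compounds tested as titrations in qHTS with 15 min preincubation.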
JMJD2A Tudor = qHTS Assay for Inhibitors of JMJD2A-Tudor Domain. Lysine-specific demethylase 4A (Homo sapiens), O75164. AlphaScreen JMJD2A-Tudor / H3K4me3 peptide binding. Potency, µM (doses to about 114 µM), inactives show at the top dose activity change, negative = inhibition, most hits filed as inhibitors. hit rate 4.4% among 390,000. AID 504339, 2011; also: % is scaled to controls: 0 for no effect and ±100 for the full control effect; nearly all actives have a fitted effect of over 50% in size
L3MBTL1 inh = qHTS Assay for the Inhibitors of L3MBTL1; Lethal(3)malignant brain tumor-like protein 1 (Homo sapiens), Q9Y468; AlphaScreen L3MBTL1–H3K9me1 peptide binding; Potency, µM (series often up to 57.1 µM), for inactives: top-dose activity, negative = inhibition, hits mostly inhibitors; hit rate 0.66% among 230,000; AID 485360, 2010; also: % is scaled to controls: 0 for no effect and ±100 for the full control effect; nearly all actives have a fitted effect of over 60% in size
Target sequence (Q9Y468 whole entry, looked up): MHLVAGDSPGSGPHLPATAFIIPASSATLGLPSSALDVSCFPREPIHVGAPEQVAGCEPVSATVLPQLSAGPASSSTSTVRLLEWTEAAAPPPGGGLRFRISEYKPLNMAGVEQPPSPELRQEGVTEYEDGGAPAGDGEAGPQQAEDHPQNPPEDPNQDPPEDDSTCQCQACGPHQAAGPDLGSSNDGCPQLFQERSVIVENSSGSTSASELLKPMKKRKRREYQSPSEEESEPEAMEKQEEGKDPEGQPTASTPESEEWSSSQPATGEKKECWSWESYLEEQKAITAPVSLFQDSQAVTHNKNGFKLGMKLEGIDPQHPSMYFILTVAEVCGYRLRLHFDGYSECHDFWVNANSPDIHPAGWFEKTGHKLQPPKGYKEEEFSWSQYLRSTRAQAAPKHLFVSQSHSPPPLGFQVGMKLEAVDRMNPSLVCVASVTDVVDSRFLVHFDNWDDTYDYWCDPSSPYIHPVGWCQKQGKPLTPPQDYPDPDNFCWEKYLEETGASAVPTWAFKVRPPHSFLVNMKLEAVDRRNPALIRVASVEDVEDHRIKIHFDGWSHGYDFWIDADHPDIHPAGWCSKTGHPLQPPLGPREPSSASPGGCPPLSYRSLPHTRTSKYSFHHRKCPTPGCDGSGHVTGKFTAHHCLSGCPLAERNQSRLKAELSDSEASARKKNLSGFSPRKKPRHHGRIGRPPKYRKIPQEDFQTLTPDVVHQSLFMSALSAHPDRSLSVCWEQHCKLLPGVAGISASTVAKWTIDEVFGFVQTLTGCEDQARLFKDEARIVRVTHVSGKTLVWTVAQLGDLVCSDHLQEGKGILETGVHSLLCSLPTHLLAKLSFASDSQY
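Read-out is AlphaScreen signal from streptavidin donor and nickel chelate acceptor beads (10 ug/mL final each) bridging L3MBTL1 (50 nM) and biotinylated K9-monomethylated H3(1-15) peptide (75 nM), after 30 min compound exposure at room temperature.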
An asterisk follows results filed as active; ? = inconclusive; / = no result given; ! = a repeat was not active; [ ] = remark or other dose. Calls follow the shape of the dose curve; as a rule, active = well fitted inhibition curve with a large enough effect; inconclusive = small, poorly fitted or top-dose-only effect; inactive = no such curve, though single readings can be large or run the other way. Potency is read from the fitted curve at half-maximal effect.

SMILES | HP1b binding inh | BAZ2B inh | G9a block | JMJD2A Tudor | L3MBTL1 inh
O=C(CCCn1c(=O)[nH]c2cc(Cl)ccc2c1=O)NCCCN1CCN(c2ccc(F)cc2)CC1 | 16% | -16% | 0% | -27% | /
CC1=C(C(=O)Nc2ccccc2)C(c2ccccn2)n2nc(SCc3ccccc3Cl)nc2N1 (centres undefined) | 37% | -2% | 0%[59 µM] | -8% | /
COCCn1c(SCC(=O)NCC2CCCO2)nc2c(c1=O)SCC2 (centres undefined) | 27% | -19% | 25% | 89µM* | /
CCOC(=O)c1cc(-c2ccc(C)cc2)n(CC(=O)Nc2ccccc2F)c1C | 27% | 1% | 5%[59 µM] | 4% | /
Cc1ccc(-c2ccc(/C=N/N3C(=O)C4C5C=CC(C6CC56)C4C3=O)o2)c([N+](=O)[O-])c1 (centres undefined) | -15% | ? | 45µM* | -25%[57.1 µM] | -21%
Cc1ccc2nc(-c3cccs3)c(Nc3c(C)cccc3C)n2c1 | 37% | -26% | -20%[59 µM] | -25% | /
O=C(NCc1ccccn1)C(=O)NN=C1CCCCCCCCCCC1 | 35% | -22% | 4% | -7% | 1%
Nc1c(C(=O)c2ccccc2)sc2nsc(SCCN3CCCC3)c12 | -4% | ? | / | 79µM* | -7%
CCc1ccc(NC(=O)CSC2=Nc3ccccc3C3=NC(CCC(=O)NCc4cccs4)C(=O)N23)cc1 (centres undefined) | 28% | 0% | -1%[59 µM] | 0% | /
CCN1C(C(=O)c2ccccc2)=C(OC(=O)COc2ccc(C)cc2)c2ccccc2S1(=O)=O | -3% | ? | 16µM* | 50µM* | /
CC(=O)c1ccc(S(=O)(=O)NCC(=O)N2CCN(C/C=C/c3ccccc3)CC2)cc1 | 5% | -4% | 7.9µM* | -27% | 0%
N=c1c2c(ncn1-c1ccccc1)Oc1ccc3ccccc3c1C2c1ccc2c(c1)OCCO2 (centres undefined) | / | / | / | 22µM* | /
Cc1nnc(SC(C)C(=O)Nc2ccc(N3CCOCC3)cc2)n1Cc1ccccc1 (centres undefined) | 13% | 0% | 71µM* | -10% | -6%
O=C(NCCN1CCOCC1)c1cc([N+](=O)[O-])ccc1Cl | 58% | ? | 56µM* | 0% | 0%
Cc1noc(C)c1-c1cc(NC2CCNCC2)ncn1 | / | / | -13%[0.501 µM] | / | /
c1ccc(OCCCCN2CCCCC2)cc1 | 15% | 3% | 7%[59 µM] | -11% | 0%
Cc1cc(Br)ccc1NC(=O)CN(C)C(=O)c1cc([N+](=O)[O-])ccc1N1CCOCC1 | 5% | 5% | 3.5µM* | -21% | -5%
S=c1sscc1-c1ccccc1 | 20µM* | / | / | 32µM* | /
CN(C1CCCCC1)S(=O)(=O)c1ccc2c(c1)c(=O)c(C(=O)NCc1ccccc1Cl)cn2C | 26% | / | -5%[59 µM] | -11% | /
CC(CNC(=O)Cc1ccc(NC(=O)N2CCSc3ncccc32)cc1)c1ccccc1 (centres undefined) | 16% | -6% | -29%[59 µM] | -11% | /
Cc1ccc(S[C@@H](CCN2CC[C@H](NC(=O)OCc3ccccc3)CCC2=O)c2ccccc2)cc1 | 30% | -8% | / | 25µM* | -3%
COc1ccc(Cn2c(CO)cnc2SCc2ccc(C)cc2)cc1 | 8%[57 µM] | ? | -32%[59 µM] | -32% | /
COc1ccc(C2c3[nH]c4ccccc4c3CCN2C(=O)c2cc3ncccn3n2)c(F)c1 (centres undefined) | 2% | 32µM* | 20%[12.7 µM] | ? | -18%
C/C(=C/c1ccccc1)C(=O)N1CCN(c2ccc(F)cc2)CC1 | 13% | ? | 12%[59 µM] | -22% | -2%
COc1cc(CNCCc2c[nH]c3ccccc23)ccc1OCc1ccc(F)cc1 | ? | 50µM* | ? | ? | /
SMILES | HP1b binding inh | BAZ2B inh | G9a block | JMJD2A Tudor | L3MBTL1 inh
CCCCc1nnc(NC(=O)c2nc3nccc(C)n3n2)s1 | 25% | / | ? | -6% | -14%
CCOc1cc(/C=C2/SC(=S)N(C)C2=O)ccc1Oc1ccc([N+](=O)[O-])cc1[N+](=O)[O-] | / | ? | -27% | / | -7%
CCN1CCN(Cc2ccc(NC(=O)c3cc(NC(=O)C(=O)c4c[nH]c5ccccc45)cc(OC)c3)cc2C(F)(F)F)CC1 | ? | 40µM* | 1%[12.7 µM] | 35µM* | /
CCc1ccc(S(=O)(=O)/N=C2\C=C(NS(=O)(=O)c3ccccc3)C(=O)c3ccccc32)cc1 | 14µM* | 8.9µM* | 13µM* | 22µM* | /
O=C(NN1C(=O)CSC1=S)c1cccnc1 | 12% | ? | 50µM* | ? | /
CCOC(=O)c1cc2c(=O)n3ccccc3nc2n(CCOC)c1=NC(=O)c1ccncc1 | 28% | 3% | -4%[12.7 µM] | -17% | 0%[11.4 µM]
O=C(NCCN1C(=O)S/C(=C\c2cccnc2)C1=O)c1ccc([N+](=O)[O-])s1 | 19% | 13% | 14µM* | -15% | -3%
COc1ccccc1NC(=O)CSc1nncn2c1cc1sccc12 | 31% | -14% | -24%[59 µM] | -3% | /
C(=C\c1nc(-c2cccnc2)no1)/c1ccccc1 | 35% | -3% | -10% | -4% | -4%
O=C(NCc1ccccn1)C(=O)N/N=C/c1ccccc1O | 53% | 40µM* | 48%[59 µM] | 25µM* | /
O=C(NC(=S)NCCCN1CCOCC1)c1ccc(Br)cc1 | 17% | -18% | -8% | -14% | -11%
COc1ccc(C(CC(=O)NCc2ccccc2Cl)N2Cc3ccccc3C2=O)cc1OC (centres undefined) | 41% | -5% | 11%[59 µM] | 1% | /
COc1cccc(/C=N/NC(=O)c2cc3cc([N+](=O)[O-])ccc3s2)c1O | ? | 22µM* | ? | 63µM* | ?
CCOc1ccccc1/C=C(/NC(=O)c1ccccc1)C(=O)N1CCCCC1 | 7% | -1% | / | -10% | /
O=C(COC(=O)C1CC(=O)N(c2ccc3c(c2)OCCO3)C1)NC1CCCc2ccccc21 (centres undefined) | 21% | -32% | 79µM* | -9% | -1%
CC(C)C(CC(=O)NCc1ccco1)c1ccco1 (centres undefined) | 10% | ? | 40µM* | -28% | -15%
CCC(=O)N1CCc2cc(S(=O)(=O)CCC(=O)Nc3ccc(OC(F)(F)F)cc3)ccc21 | 29% | / | ? | -13% | /
COc1ccc(C=O)cc1COc1ccc([N+](=O)[O-])c(C)c1 | 22% | -13% | 3% | -15% | -5%
COc1ccc(-c2noc(CCC(=O)NCc3cccnc3)n2)cc1OC | 46% | 5% | 71µM* | 12%[57.1 µM] | -7%
CCN1CC2=C(OC(N)=C(C#N)C2c2ccccc2)/C(=C\c2ccccc2)C1 (centres undefined) | -23% | ? | -13%[59 µM] | -33% | -6%
Cc1cc(C)c2c(N)c(C(=O)NCC3CCCCC3)sc2n1 | 64% | 9% | ? | 9% | /
CN(CCc1ccccn1)C(=O)CCC1CCCN(C(=O)NC2CCCCC2)C1 (centres undefined) | 21% | 4% | 10% | -12% | 7%
O=c1ccnc(SCCc2ccc([N+](=O)[O-])cc2)[nH]1 | 27% | / | / | -13% | /

Assay outcomes from PubChem BioAssay.
